This note sets out measurements from ChEMBL document CHEMBL4513216, “Probing the Open Global Health Chemical Diversity Library for Multistage-Active Starting Points for Next-Generation Antimalarials” (ACS Infect Dis, 2020).

Out of some 69,000 compounds screened, about 8,600 (12%) showed an effect of 50% or more. The sample holds strong results, similar compounds and a random draw of the others, so the mix is not that of the screen.

This test concerns Plasmodium berghei. The experiment in a line: Screen against P. berghei liver stage (PbLuc), transformed with Luciferase, at 10uM. Format: functional, HepG2. The settings on record: tested at 10 uM.
For `CCn1nc2c(cc1=O)CN(Cc1nc(-c3ccsc3)no1)CC2`, the INHIBITION came to 7.7%.

As to `Cc1nc(CN2CCN(C(C)c3nc(C4CC4)no3)CC2)no1` (configuration not stated), the INHIBITION is recorded as -21.9%. The value for `O=C(CC(F)(F)F)N1C[C@H]2CC[C@@H](C1)N(Cc1ccccc1)C2=O` was 26.9%; that for `Cc1nc2c(c(=O)n1C)CCN(Cc1cc3ccccc3[nH]1)CC2` was 60.4%; that for `Cc1csc(C(=O)N2CC[C@H](Oc3cccnc3C)[C@@H](O)CC2)c1` was 57.5%. The value for `CCCN1CCC(NCc2cccc(CN3CCOC(C)C3)c2)CC1` (configuration not stated) was 21.1%; that for `O=C(NCC(c1ccccc1)N1CCOCC1)Nc1cn[nH]c1` (configuration not stated) was -113%.

As to `Cc1cccc(CNc2ccc(C(=O)N3CCC(CO)CC3)cc2)c1`, the INHIBITION came to 38.3%. Take `c1cncc(C(Cn2cnnc2)N2CCOCC2)c1` (configuration not stated): the INHIBITION is 7.31%.

Regarding `Cc1cc(C(=O)N2CCC[C@]3(C[C@@H](OCC4CC4)CO3)C2)no1`, the INHIBITION is listed as 21.8%. `COCC(=O)Nc1cc(Br)cnc1OCC(F)(F)F`: the INHIBITION is recorded as 26%. Take `CC(C)NC(=O)C[C@@H]1CCNC[C@@H]1Cc1cc(-c2ccccn2)on1`: the INHIBITION is reported as -14.2%. The value for `O=C1OCCN1c1cccc(CNS(=O)(=O)Cc2ccc(F)cc2)c1` was 18.9%; that for `CC(C)c1nnc(NC(=O)CCc2cc(F)ccc2F)[nH]1` was 53.3%. The value for `Cc1nnc(CNC(C)c2cc(C)c(F)c(C)c2)s1` (configuration not stated) was 36.2%; that for `CCc1nc(C2CCCN(c3ncc(Br)cn3)C2)no1` (configuration not stated) was 31.7%. On to `O=C(O)c1cc(Br)cnc1OCC1CC1`, for which the INHIBITION is reported as 14.4%. The value for `CC1CCN(C(=O)[C@@H]2C[C@@H]3CCN(Cc4nccs4)C[C@H]3O2)CC1` was 53.9%; that for `CN(CC1(CO)CCCC1)c1nc2c(c(=O)[nH]1)Cc1ccccc1OC2` was 71.2%. The value for `COc1ccccc1CN1CC[C@H]2[C@@H](C1)[C@H](c1ccsc1)CN2C(C)=O` was 24.8%; that for `O=C(NCc1cncc2c1CCN(Cc1ccccc1)C2)C1CC1` was -27.9%; that for `CCCc1nc(CN2CCN(CC(O)c3ccccc3)CC2)no1` (configuration not stated) was 34.5%.

In the case of `Cc1nn(C)c2nc(NC3CCNCC3)sc12`, the INHIBITION is 10.7%. The value for `COC(=O)c1cccn1C1CCN(Cc2nc3ccccc3o2)CC1` was 15.6%; that for `Cn1cc(-n2cc3nc(N4CCOCC4)[nH]cc-3c2=O)cn1` was -38.7%. The value for `Cn1c(CN2CCOCC2)cc(=O)c(O)c1CN1CCOCC1` was 5.58%; that for `c1ccc(CN2CCc3ncnc(C4CCOC4)c3CC2)nc1` (configuration not stated) was 33%. With `O=C([C@H]1C[C@H]2OCC[C@H]2N(C(=O)c2ccccn2)C1)N1CCCCO1`, the INHIBITION was 22.2%.

On to `Cc1cc(C2CCCN2C(=O)NCc2cccc(F)c2)on1` (configuration not stated), for which the INHIBITION is 23.2%. Regarding `O=c1c2sccc2nc2n1CCN(Cc1ccsc1)CC2`, the INHIBITION is recorded as 5.11%. The result for `Cc1noc([C@@]23CCO[C@@H]2CCN(C(=O)c2sccc2C)C3)n1` reads -4.56%; that for `O=C(c1cccnc1)N(CCO)Cc1cc(Br)ccc1F`, -5.1%.

As to `Cn1cc(C(=O)N[C@@H]2CN(Cc3ccoc3)[C@@H]3CCCO[C@@H]32)cn1`, the INHIBITION turned out to be 35.8%. Take `Cc1cnc2c(c1NCc1cccnc1)c(=O)n(C)c(=O)n2C`: the INHIBITION is given as 71.8%. The value for `Cc1cnn(CCNCC(O)COc2ccc(Cl)cc2)c1` (configuration not stated) was 45.8%; that for `Cc1ccc(C(=O)N2CCC(c3noc(-c4cccnc4)n3)CC2)cn1` was 42.6%; that for `CCSc1ccccc1C(=O)N(CCOC)Cc1ccoc1` was 25.1%. The result for `Cc1cccc(CN2CCCC3(CCN(CC(=O)N(C)C)C3=O)C2)n1` (configuration not stated) reads 27.6%. The value for `O=C(Nc1nnc(C2CC2)s1)NC1CCOc2ccccc21` (configuration not stated) was 54.4%; that for `CN(CC(=O)N(C)C1CC1)C1CCN(c2ccc(Cl)cc2)CC1` was 29%.

Regarding `Cc1ccc(CN2C[C@H]3CN(Cc4ccccc4Cl)CCN3C2=O)cc1`, the INHIBITION is reported as -45.5%. As to `CC(C)(C)OC(=O)N1CCN(c2ccc(F)cc2)CC1C(=O)O` (configuration not stated), the INHIBITION is reported as -5.8%. Take `CC(C)CC(C)NC1CCN(c2ccc(-c3cscn3)cc2)CC1` (configuration not stated): the INHIBITION stood at 45.2%. The value for `CCN(CC)c1ncnc2c1CCN(CC1CCOCC1)CC2` was 41.6%. The value for `Cc1ccc(C(O)CN(C)Cc2cnn(C)c2)cc1C` (configuration not stated) was 28.7%; that for `Cc1ccc(N2CC[C@H]3O[C@@H](C(=O)N4CCCO4)CC[C@H]32)nn1` was 92.1%. For the compound `COC(=O)c1cc(CN2CCC(c3noc(C)n3)CC2)c(C)s1`, the INHIBITION is reported as 7.24%.

Take `CCSc1ccc(C(C)NC(=O)CCS(C)(=O)=O)cc1` (configuration not stated): the INHIBITION is reported as 2.91%. The value for `CCN1C[C@@H]2[C@@H](OC)CCN(S(=O)(=O)c3cccnc3)[C@@H]2C1` was 26.4%; that for `CCn1nc(C)cc1C(=O)N1C[C@@H]2C[C@@H](C)O[C@@H]2C1` was 1.7%; that for `Cc1nn(C)c2c(NCc3cccnc3)nc(C(C)C)nc12` was -34%. Consider `Cn1cc(C2SCC(=O)Nc3c2c(=O)[nH]n3C2CCOCC2)cn1` (configuration not stated), for which the INHIBITION is listed as -70.7%. The value for `O=C(CC1CC1)N1CCC2(CC1)CN(c1ncccn1)CCO2` was 50%; that for `CC1CCN(c2nc3cn(-c4ccc(F)cc4)c(=O)c-3c[nH]2)CC1` was 24.2%; that for `CCOc1ccc(C(=O)CC(SC2CCCCC2)C(=O)O)cc1` (configuration not stated) was 16.1%. The result for `CC(C)=CCC1(C(=O)O)CCCN(c2cc(N)ncn2)C1` (configuration not stated) reads 46.4%; that for `Cc1cncc(C(=O)N2CCCC(O)(CO)C2)c1` (configuration not stated), 15.1%; that for `Cn1ncc2c1CN(Cc1cccnc1)CC2COCC1CC1` (configuration not stated), 53.5%.

For `CN1Cc2ccccc2N(CC(O)C(F)(F)F)CCC1=O` (configuration not stated), the INHIBITION is reported as 18.4%. The result for `CN(C)c1no[n+]([O-])c1-c1ccccc1` reads -3.19%.

For `CC(C)c1ncc2c(n1)CN(CCCc1nc3ccccc3o1)CC2`, the INHIBITION was determined as 40.9%. The result for `Clc1ccc(C2(CNC3=NCCN3)CCCCC2)cc1` reads 74%. The result for `Cc1nc(N2CCCC(OCc3ccccn3)C2)c2c(C)noc2n1` (configuration not stated) reads -4.21%; that for `c1ccc2c(N3CCCCC3Cn3cncn3)ncnc2c1` (configuration not stated), -11.1%. For the compound `O=C(CN1C(=O)c2ccccc2CS1(=O)=O)c1ccccc1`, the INHIBITION is 74.2%.

For `Cc1nn(CC(C)C)c(N(C)C)c1CNCCC(=O)NC(C)C`, the INHIBITION worked out at 13%.

As for `Cc1nc(C2CCCN2C(=O)Cc2ccc3c(c2)OCO3)nc(O)c1C` (configuration not stated), the INHIBITION amounted to 22%. The value for `Cc1ccc(NC(=O)c2ccc(=O)n(CC(=O)Nc3nccs3)n2)cc1` was 42.7%; that for `CCCc1n[nH]c(C2CN(CCS(=O)(=O)CC)CCO2)n1` (configuration not stated) was 44.1%; that for `O=C(CC1CN(Cc2ccccc2)CCO1)NCCN1CCOCC1` (configuration not stated) was 56.5%.

Turning to `Cc1ccc(CNC(C)c2ccc(OCC(=O)NC3CC3)cc2)o1` (configuration not stated), the INHIBITION was 40%. Consider `COc1ccc(CC(=O)N2CCCC(n3cc(C)cn3)C2)c(OC)c1` (configuration not stated), for which the INHIBITION is given as 7.08%.
